# The campaign covered roughly 44,000 compounds. Fewer than 10 were called active. Calls come from the whole dose curve; as a rule, active = well fitted activation curve with a large enough effect; inconclusive = small, poorly fitted or top-dose-only effect, or another doubt; inactive = no such curve, though single readings can be large or run the other way. These entries were drawn from the full list.
# Target: Beta-2 adrenergic receptor (Homo sapiens) (UniProt P07550)
# Test: qHTS assay of beta-arrestin-biased ligands of beta2-adrenergic receptor: NCGC Sytravon Library Screen;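 note: 0% = DMSO and full agonism = EC100 isoproterenol or metaproterenol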
# Details: HTLA Tango cells, beta-arrestin recruitment, luciferase luminescence, 18 h; series mostly up to 46.1 µM; activation: at the top concentration
# Description: The concept of biased agonism is an emerging concept of molecular pharmacology which proposes that seven transmembrane receptors (7TMRs) or G protein-coupled receptors (GPCRs), exist in multiple signaling conformations and complexes and that ligands (either agonists or antagonists) can induce signaling biased responses for distinct signal transduction cascades. […] Furthermore, accumulating evidence over the last decade has drawn attention to a novel function of beta-arrestins as signal transducers that scaffold various signaling molecules upon activation of 7TMRs. […] This beta-arrestin-biased signaling presumably leads to distinct physiological outcomes from those by G protein activation. Additionally, the active receptor conformations which prefer on this beta-arrestin signaling are likely different from those activating G protein signaling. […] The goal of this screening project will be to discover and optimize novel beta-arrestin-biased ligands for beta2-AR signaling. A luminescent cell-based assay for beta2-AR-mediated agonism, known as the Tango assay, has been validated in which ligand binding of a recombinant beta2-AR and subsequent recruitment of a recombinant beta-arrestin lead to the release of the transcriptional activator tTA, which upregulates transcription of a tTA-responsive luciferase gene. […] Compounds from the NCGC Sytravon Library collection were screened as a concentration-titration series that ranged from 46 microM to 0.6 nM. NIH Molecular Libraries Probe Production Network [MLPCN] NIH Chemical Genomics Center [NCGC] MLPCN Grant: Fast-track/HHSN271700800025C PI: Bryan Roth and Bob Lefkowitz
# Tango cells were dispensed into white, solid, tissue-culture-treated 1536-well plates at 1500 cells/well in DMEM, containing 1% fetal bovine serum (FBS). Then, 23 nL of compounds or DMSO were delivered to each well using a pin tool. Plates were incubated at 37 degrees C, 5% CO2 for 18 hr. Then 2.5 uL luminescent substrate mix (in-house prepared: 150 mM Tris-Cl, pH 7.6, 3 mM MgCl2, 1% Triton X-100, 5 mM DTT, 0.5 mM CoA, 0.15 mM ATP, 0.44 mM D-luciferin, final concentrations) was added to each well. Plates were then incubated for 15 minutes at room temperature, and subsequently measured on a ViewLux plate reader for luminescent signal using a clear filter with a 10 second exposure and 2x binning. The %Activity was determined from the corrected luminescence values. […] Concentration-response curves were fitted to the signals arising from the resulting luminescence. The concentration-effect curves were then classified based on curve quality (r2), response magnitude and degree of measured activity, and compounds were subsequently categorized based on their curve class.
# Chain of Beta-2 adrenergic receptor (Homo sapiens) (P07550 whole entry, looked up): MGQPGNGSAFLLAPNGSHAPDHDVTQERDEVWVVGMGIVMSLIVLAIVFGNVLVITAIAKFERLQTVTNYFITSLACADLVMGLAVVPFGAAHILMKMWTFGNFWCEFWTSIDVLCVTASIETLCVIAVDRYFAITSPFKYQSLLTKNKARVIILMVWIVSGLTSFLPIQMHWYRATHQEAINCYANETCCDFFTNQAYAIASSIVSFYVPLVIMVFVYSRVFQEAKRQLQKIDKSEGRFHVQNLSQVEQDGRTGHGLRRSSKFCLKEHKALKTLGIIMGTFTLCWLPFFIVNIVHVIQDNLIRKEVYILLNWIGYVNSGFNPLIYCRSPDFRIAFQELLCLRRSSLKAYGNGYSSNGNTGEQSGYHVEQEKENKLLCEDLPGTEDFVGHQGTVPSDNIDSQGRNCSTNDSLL
row,SMILES,activation
1,Cc1cc(C)cc(NS(=O)(=O)c2cc3c(cc2C)NC(=O)CO3)c1,-0.844% (inactive)
2,Cc1[nH]c2ccccc2c1C(c1ccccc1)c1cccs1 (stereo unspecified),0.001% (inactive)
3,CCOC(=O)c1c(C)[nH]c(C)c1S(=O)(=O)N1CCC(C(=O)Nc2ccc(C)c(Cl)c2)CC1,-0.156% (inactive)
4,Cc1csc2nc(COc3ccc(NC(=O)COc4ccccc4)cc3)cc(=O)n12,0.0821% (inactive)
5,COc1ccc(OC)c(CNC(=O)c2c3c(nc4ccccc24)C(=O)N(C2CCCCC2)C3)c1,-0.621% (inactive)
6,Cc1ccc(NC(=O)CN2C(=O)C(c3ccc(F)cc3)=NC23CCCCCC3)c(C)c1,-2.97% (inactive)
7,CCOc1ccc(C(=O)Nc2ccc3nc4c(c(Nc5ccccc5OC)c3c2)CCCC4)cc1,1.06% (inactive)
8,CCc1ccc(S(=O)(=O)c2nnn3c2nc(N2CCN(CC)CC2)c2sccc23)cc1,0.0012% (inactive)
9,O=C(c1ccccc1F)N1CCC(c2nc3c(nnn3Cc3cccc(F)c3)c(=O)[nH]2)CC1,0.988% (inactive)
10,Cc1cc(=O)c2cc(C(=O)Nc3cccc(C)c3C)ccc2[nH]1,-2.58% (inactive)
11,O=C(Nc1nnc(S(=O)(=O)N2CCOCC2)s1)c1cccc(Br)c1,-0.507% (inactive)
12,COc1cccc(-c2nnc(SCC(=O)N3CCC(C)CC3)o2)c1,0.664% (inactive)
13,COc1ccc2c(C)c(CCC(=O)NCc3ccc(OC)c(OC)c3)c(=O)oc2c1,1.22% (inactive)
14,O=C(Cn1cc(SCc2cccc(Cl)c2)c2ccccc21)N1CCCCC1,-0.201% (inactive)
15,COc1ccc(-c2cn3c(n2)sc2cc(C(=O)Nc4ccccc4F)ccc23)cc1,0.202% (inactive)
16,COc1cc(OC)c(OC)cc1/C=C/c1nc2ccccc2c(=O)n1-c1ccc(Br)c(C)c1,1.95% (inactive)
17,CCOC(=O)c1c(S(=O)(=O)N2CCCC(C(=O)NCc3ccc(F)cc3)C2)c(C)n(CC)c1C (stereo unspecified),-1.48% (inactive)
18,COc1ccc(CCNC(=O)CCCCn2c(=O)c3ccccc3n(Cc3ccccc3C)c2=O)cc1OC,8.59% (inactive)
19,CCOc1ccc(S(=O)(=O)c2cn(Cc3ccccc3)c3ccc(OCC)cc3c2=O)cc1,0.937% (inactive)
20,COc1ccc(NC(=O)CSc2nccn2C2CCCC2)cc1OC,-2.77% (inactive)
21,Cc1ccc(-c2cnc(C3CC3)o2)cc1S(=O)(=O)Nc1cccc(C)c1C,0.723% (inactive)
22,COc1ccc(S(=O)(=O)NCC(c2ccco2)N2CCOCC2)cc1 (stereo unspecified),-2.12% (inactive)
23,CCOC(=O)c1c(NC(C)=O)c2c3c(sc2n1Cc1c(C)cc(C)cc1C)CCCC3,-0.225% (inactive)
24,COc1ccc(-c2[nH]c3c(c2-c2c(-n4cccc4)n(C)c(=O)n(C)c2=O)c(=O)n(C)c(=O)n3C)cc1,-2.25% (inactive)
25,CC(C)c1ccc(NC(=O)Cn2nnc(C(=O)NCCc3ccccc3)c2N)cc1,-0.0029% (inactive)
26,CCn1c(=O)cc(OCC(=O)Nc2cc(Cl)c(OC)cc2OC)c2ccccc21,1.08% (inactive)
